Test results: PubChem BioAssay AID1159580 (chemical genetic matrix, 2015)
In all, about 5,500 compounds went through this assay and about 2,000 (36%) were called active. Another 18% or so got no clear call; they are omitted. Cut-off read from the data, not from the text of the source: active = normalized growth mostly below about 0.91 (no sharp cut-off); inconclusive = no clear call, values can overlap the other calls; inactive = mostly above about 0.92. This is one part of the list.

Assay: chemical genetic growth profiling, strain panel (AID 1159580);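 note: tested at 20 µM; growth read once vehicle control cultures reached saturation at 30 °C; 1 = growth at the plate median or of vehicle wells; lower values mean less growth of the strain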
Settings: growth OD
[1] = S. cerevisiae deletion strains, locus YAL013W, strain DEP1, stronger effect = lower value
[2] = S. cerevisiae deletion strains, locus YDR150W, strain NUM1, stronger effect = lower value
[3] = S. cerevisiae deletion strains, locus YJL095W, strain BCK1, stronger effect = lower value
[4] = S. cerevisiae deletion strains, locus YMR307W, strain GAS1, stronger effect = lower value
[5] = S. cerevisiae deletion strains, locus YPL241C, strain CIN2, stronger effect = lower value
[6] = S. cerevisiae deletion strains, locus YAL040C, strain CLN3, stronger effect = lower value
[7] = S. cerevisiae deletion strains, locus YDR363W, strain ESC2, stronger effect = lower value
[8] = S. cerevisiae deletion strains, locus YER002W, strain NOP16, stronger effect = lower value
[9] = S. cerevisiae deletion strains, locus YNL175C, strain NOP13, stronger effect = lower value
[10] = S. cerevisiae deletion strains, locus YNL197C, strain WHI3, stronger effect = lower value
[11] = S. cerevisiae deletion strains, locus YNL224C, strain SQS1, stronger effect = lower value
[12] = S. cerevisiae deletion strains, locus YOR083W, strain WHI5 (second series), stronger effect = lower value

Measured: normalized growth

CC1(C)C(=O)[C@@H]2O[C@@H]2[C@@]2(C)C1CC(=O)[C@]1(C)C2CC[C@@]2(C)[C@H](c3ccoc3)OC(=O)[C@H]3O[C@]321 (some centres undefined)
inactive: [1] 0.99 | S. cerevisiae deletion strains, locus YBR021W, strain FUR4, stronger effect = lower value 1.04 | S. cerevisiae deletion strains, locus YBR229C, strain ROT2, stronger effect = lower value 0.984 | S. cerevisiae deletion strains, locus YCL029C, strain bik1, stronger effect = lower value 0.976 | S. cerevisiae deletion strains, locus YDL035C, strain GPR1, stronger effect = lower value 0.992 | S. cerevisiae deletion strains, locus YDL074C, strain BRE1, stronger effect = lower value 0.955 | S. cerevisiae deletion strains, locus YDL101C, strain DUN1, stronger effect = lower value 0.978 | S. cerevisiae deletion strains, locus YDL134C, strain PPH21, stronger effect = lower value 0.967 | S. cerevisiae deletion strains, locus YDL185W, strain tfp1, stronger effect = lower value 0.951 | S. cerevisiae deletion strains, locus YDL192W, strain arf1, stronger effect = lower value 0.979 | S. cerevisiae deletion strains, locus YDR101C, strain arx1, stronger effect = lower value 0.985 | [2] 0.991 | S. cerevisiae deletion strains, locus YDR162C, strain NBP2, stronger effect = lower value 0.943 | S. cerevisiae deletion strains, locus YDR318W, strain mcm21, stronger effect = lower value 0.984 | S. cerevisiae deletion strains, locus YDR388W, stronger effect = lower value 0.985 | S. cerevisiae deletion strains, locus YDR502C, strain sam2, stronger effect = lower value 0.969 | S. cerevisiae deletion strains, locus YEL061C, strain CIN8, stronger effect = lower value 0.994 | S. cerevisiae deletion strains, locus YER110C, stronger effect = lower value 0.98 | S. cerevisiae deletion strains, locus YER155C, strain BEM2, stronger effect = lower value 0.994 | S. cerevisiae deletion strains, locus YER167W, strain BCK2, stronger effect = lower value 0.991 | S. cerevisiae deletion strains, locus YGL078C, strain dbp3, stronger effect = lower value 0.966 | S. cerevisiae deletion strains, locus YGL086W, strain mad1, stronger effect = lower value 0.995 | S. cerevisiae deletion strains, locus YGL248W, strain PDE1, stronger effect = lower value 0.949 | S. cerevisiae deletion strains, locus YGR135W, strain pre9, stronger effect = lower value 0.968 | S. cerevisiae deletion strains, locus YGR252W, strain gcn5, stronger effect = lower value 0.962 | S. cerevisiae deletion strains, locus YHR079C, strain IRE1 (second series), stronger effect = lower value 0.987 | S. cerevisiae deletion strains, locus YHR094C, strain hxt1, stronger effect = lower value 0.981 | S. cerevisiae deletion strains, locus YHR129C, strain ARP1, stronger effect = lower value 0.988 | S. cerevisiae deletion strains, locus YHR200W, strain rpn10, stronger effect = lower value 0.988 | S. cerevisiae deletion strains, locus YIL066C, strain RNR3, stronger effect = lower value 0.987 | S. cerevisiae deletion strains, locus YIL073C, strain SPO22, stronger effect = lower value 0.96 | S. cerevisiae deletion strains, locus YIL125W, strain kgd1, stronger effect = lower value 0.943 | S. cerevisiae deletion strains, locus YIR030C, strain dcg1, stronger effect = lower value 0.975 | [3] 0.946 | S. cerevisiae deletion strains, locus YJL134W, strain LCB3, stronger effect = lower value 0.988 | S. cerevisiae deletion strains, locus YJL168C, strain set2, stronger effect = lower value 0.989 | S. cerevisiae deletion strains, locus YJL187C, strain SWE1 (second series), stronger effect = lower value 0.977 | S. cerevisiae deletion strains, locus YJR043C, strain POL32, stronger effect = lower value 0.991 | S. cerevisiae deletion strains, locus YKL009W, strain mrt4, stronger effect = lower value 0.971 | S. cerevisiae deletion strains, locus YKL068W, stronger effect = lower value 0.973 | S. cerevisiae deletion strains, locus YKL085W, strain MDH1 (second series), stronger effect = lower value 0.981 | S. cerevisiae deletion strains, locus YKL085W, strain MDH1, stronger effect = lower value 0.981 | S. cerevisiae deletion strains, locus YKR001C, strain vps1, stronger effect = lower value 0.957 | S. cerevisiae deletion strains, locus YLR039C, strain RIC1, stronger effect = lower value 0.951 | S. cerevisiae deletion strains, locus YLR058C, strain SHM2, stronger effect = lower value 0.988 | S. cerevisiae deletion strains, locus YLR102C, strain apc9, stronger effect = lower value 0.975 | S. cerevisiae deletion strains, locus YLR262C, strain YPT6, stronger effect = lower value 0.912 | S. cerevisiae deletion strains, locus YLR268W, strain sec22, stronger effect = lower value 0.997 | S. cerevisiae deletion strains, locus YLR330W, strain CHS5, stronger effect = lower value 0.99 | S. cerevisiae deletion strains, locus YLR342W, strain FKS1 (second series), stronger effect = lower value 1.03 | S. cerevisiae deletion strains, locus YLR371W, strain rom2, stronger effect = lower value 0.962 | S. cerevisiae deletion strains, locus YLR418C, strain cdc73, stronger effect = lower value 0.904 | S. cerevisiae deletion strains, locus YML016C, strain PPZ1, stronger effect = lower value 0.984 | S. cerevisiae deletion strains, locus YML032C, strain rad52, stronger effect = lower value 0.992 | S. cerevisiae deletion strains, locus YML124C, strain tub3, stronger effect = lower value 0.97 | S. cerevisiae deletion strains, locus YMR078C, strain ctf18, stronger effect = lower value 0.955 | S. cerevisiae deletion strains, locus YMR223W, strain ubp8, stronger effect = lower value 0.973 | [4] 1.05 | S. cerevisiae deletion strains, locus YNL067W, strain RPL9B, stronger effect = lower value 0.957 | S. cerevisiae deletion strains, locus YNL233W, strain BNI4, stronger effect = lower value 0.964 | S. cerevisiae deletion strains, locus YNL250W, strain rad50, stronger effect = lower value 0.96 | S. cerevisiae deletion strains, locus YNL271C, strain bni1, stronger effect = lower value 0.973 | S. cerevisiae deletion strains, locus YNL298W, strain CLA4, stronger effect = lower value 0.967 | S. cerevisiae deletion strains, locus YNL307C, strain MCK1, stronger effect = lower value 0.982 | S. cerevisiae deletion strains, locus YNR052C, strain pop2, stronger effect = lower value 0.977 | S. cerevisiae deletion strains, locus YOL006C, strain TOP1, stronger effect = lower value 0.895 | S. cerevisiae deletion strains, locus YOL012C, strain htz1 0.769 | S. cerevisiae deletion strains, locus YOL147C, strain pex11, stronger effect = lower value 0.988 | S. cerevisiae deletion strains, locus YOR061W, strain CKA2, stronger effect = lower value 0.977 | S. cerevisiae deletion strains, locus YOR069W, strain VPS5, stronger effect = lower value 0.985 | S. cerevisiae deletion strains, locus YOR136W, strain idh2, stronger effect = lower value 0.995 | S. cerevisiae deletion strains, locus YOR144C, strain elg1, stronger effect = lower value 0.983 | S. cerevisiae deletion strains, locus YOR184W, strain ser1, stronger effect = lower value 0.982 | S. cerevisiae deletion strains, locus YOR316C, strain cot1, stronger effect = lower value 0.973 | [5] 0.977 | S. cerevisiae deletion strains, locus YPR119W, strain clb2, stronger effect = lower value 0.986 | S. cerevisiae deletion strains, locus YPR141C, strain kar3, stronger effect = lower value 0.964 | S. cerevisiae deletion strains, locus YPR163C, strain tif3, stronger effect = lower value 0.995 | S. cerevisiae deletion strains, locus YPR167C, strain met16, stronger effect = lower value 0.985 | S. cerevisiae deletion strains, strain wtn01, stronger effect = lower value 0.978 | S. cerevisiae strains, strain wild type, stronger effect = lower value 1.01

Cc1nc(N=Nc2ccc(S(=O)(=O)O)cc2S(=O)(=O)O)c(COP(=O)(O)O)c(C=O)c1O
inactive: [6] 1 | S. cerevisiae deletion strains, locus YCL061C, strain MRC1 (second series), stronger effect = lower value 1 | [2] 1.01 | [7] 1.01 | [8] 0.993 | S. cerevisiae deletion strains, locus YGR229C, strain SMI1, stronger effect = lower value 1.02 | [4] 0.998 | S. cerevisiae deletion strains, locus YNL128W, strain TEP1, stronger effect = lower value 1.02 | [9] 1 | [10] 1.01 | [11] 1.01 | [12] 1.01 | S. cerevisiae deletion strains, locus YPL055C, strain LGE1, stronger effect = lower value 1 | [5] 0.997

CC(C)C1C2CCC(C2)C1N (centres undefined)
inactive: [1] 1.01 | [6] 0.976 | [2] 0.985 | [7] 1.02 | [8] 1 | S. cerevisiae deletion strains, locus YGR078C, strain PAC10, stronger effect = lower value 1.02 | S. cerevisiae deletion strains, locus YNL153C, strain GIM3, stronger effect = lower value 1.03 | [9] 1.02 | [10] 1 | [11] 1.03 | [12] 1.01

O1[As]2O[As]3O[As]1O[As](O2)O3
inactive: S. cerevisiae deletion strains, locus YHR030C, strain SLT2, stronger effect = lower value 0.959 | S. cerevisiae deletion strains, locus YHR079C, strain IRE1, stronger effect = lower value 0.974 | [3] 0.983 | S. cerevisiae deletion strains, locus YJR066W, strain TOR1, stronger effect = lower value 0.961 | S. cerevisiae deletion strains, locus YLR113W, strain HOG1, stronger effect = lower value 1.05 | S. cerevisiae deletion strains, locus YNL183C, strain NPR1, stronger effect = lower value 0.927 | S. cerevisiae deletion strains, locus YOR231W, strain MKK1, stronger effect = lower value 0.973 | S. cerevisiae deletion strains, locus YPL256C, strain CLN2, stronger effect = lower value 0.98
